# Measured values reported in paper PMC7862700, “An all-to-all approach to the identification of sequence-specific readers for epigenetic DNA modifications on cytosine”.
# Assays:
# Assay in all cases: DAPPL (digital affinity profiling via proximity ligation, sequencing); 10 mM Tris-HCl pH 7.5, 50 mM NaCl, 1 mM DTT, 4% glycerol, room temperature, 30 min; GST-TFs on glutathione beads, 16-mer random dsDNA library, 0.1% formaldehyde crosslink after washing; high values mean tight binding
# [1] = biological target: T1, FLI1 (Homo sapiens, UniProt Q01543 1-452); conditions: protein: recombinant; tags: N-terminal GST; dsDNA, one strand shown
# T1 sequence: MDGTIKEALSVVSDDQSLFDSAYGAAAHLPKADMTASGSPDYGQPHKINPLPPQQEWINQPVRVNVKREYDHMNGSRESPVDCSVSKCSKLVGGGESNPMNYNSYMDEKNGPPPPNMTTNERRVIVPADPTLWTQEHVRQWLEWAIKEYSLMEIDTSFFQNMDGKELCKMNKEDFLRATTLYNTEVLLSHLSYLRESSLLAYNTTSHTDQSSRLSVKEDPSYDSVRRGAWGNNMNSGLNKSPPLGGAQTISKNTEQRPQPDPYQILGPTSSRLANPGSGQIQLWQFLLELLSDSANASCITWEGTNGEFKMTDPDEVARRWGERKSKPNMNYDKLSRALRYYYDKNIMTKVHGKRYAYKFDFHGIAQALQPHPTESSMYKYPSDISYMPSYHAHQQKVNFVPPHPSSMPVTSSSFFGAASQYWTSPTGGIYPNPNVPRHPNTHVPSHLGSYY
# Outline: (§1)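 After expression in yeast as GST fusions, human transcription factors were bound to glutathione beads, DNA-barcoded and mixed with a tag-only sample. The pools were incubated with 200 nmole of a 16-mer random double-stranded DNA library in Tris/NaCl/DTT/glycerol buffer (30 min, room temperature), washed and crosslinked with 0.1% formaldehyde. Proximity ligation with BsaI/T4 ligase ran for 1 h at 37 °C, before PCR amplification and sequencing on an Illumina NextSeq500. Binding signal is a hexamer's read frequency for a factor divided by its frequency for the tag-only sample.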
# [2] = biological target: T2, GABPA (Homo sapiens, UniProt Q06546 1-454); conditions: protein: recombinant; tags: N-terminal GST; dsDNA, one strand shown
# T2 sequence: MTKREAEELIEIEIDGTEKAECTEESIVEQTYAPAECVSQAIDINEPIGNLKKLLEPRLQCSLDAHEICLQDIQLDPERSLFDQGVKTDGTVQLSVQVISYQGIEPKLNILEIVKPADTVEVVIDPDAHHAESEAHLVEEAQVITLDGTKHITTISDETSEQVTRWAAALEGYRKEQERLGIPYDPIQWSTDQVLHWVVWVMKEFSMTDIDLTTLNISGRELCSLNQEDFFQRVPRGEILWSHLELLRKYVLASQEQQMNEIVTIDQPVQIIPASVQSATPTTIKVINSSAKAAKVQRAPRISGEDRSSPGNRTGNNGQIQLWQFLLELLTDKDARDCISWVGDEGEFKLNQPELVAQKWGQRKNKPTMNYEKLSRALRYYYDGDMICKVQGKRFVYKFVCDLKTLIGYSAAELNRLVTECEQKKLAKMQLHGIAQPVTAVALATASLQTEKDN
# Outline: as §1
# [3] = biological target: ELF1 (Homo sapiens, UniProt P32519 1-619); conditions: protein: recombinant; tags: N-terminal GST; dsDNA, one strand shown
# Outline: as §1
# [4] = biological target: T3, EHF (Homo sapiens, UniProt Q9NZC4 1-300); conditions: protein: recombinant; tags: N-terminal GST; dsDNA, one strand shown
# T3 sequence: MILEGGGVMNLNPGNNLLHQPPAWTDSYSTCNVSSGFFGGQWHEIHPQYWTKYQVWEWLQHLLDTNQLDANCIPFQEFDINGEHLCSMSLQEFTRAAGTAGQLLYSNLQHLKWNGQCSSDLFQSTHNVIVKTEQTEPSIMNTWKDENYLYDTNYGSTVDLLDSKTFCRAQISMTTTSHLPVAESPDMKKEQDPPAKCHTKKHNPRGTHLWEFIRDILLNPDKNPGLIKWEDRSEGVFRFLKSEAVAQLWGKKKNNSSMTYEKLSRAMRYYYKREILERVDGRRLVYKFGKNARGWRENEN
# Outline: as §1
# [5] = biological target: SPI1 (Homo sapiens, UniProt P17947 1-270); conditions: protein: recombinant; tags: N-terminal GST; dsDNA, one strand shown
# Outline: as §1
# [6] = biological target: SPIB (Homo sapiens, UniProt Q01892 1-262); conditions: protein: recombinant; tags: N-terminal GST; dsDNA, one strand shown
# Outline: as §1
# [7] = biological target: T4, FEV (Homo sapiens, UniProt Q99581 1-238); conditions: protein: recombinant; tags: N-terminal GST; dsDNA, one strand shown
# T4 sequence: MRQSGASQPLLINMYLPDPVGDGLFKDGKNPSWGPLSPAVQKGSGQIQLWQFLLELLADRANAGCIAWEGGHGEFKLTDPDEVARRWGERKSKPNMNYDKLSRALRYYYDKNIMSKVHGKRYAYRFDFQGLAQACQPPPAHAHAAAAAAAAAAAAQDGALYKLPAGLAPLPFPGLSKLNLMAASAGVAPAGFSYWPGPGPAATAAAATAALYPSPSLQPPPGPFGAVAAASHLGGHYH
# Outline: as §1
# [8] = biological target: ETV5 (Homo sapiens, UniProt P41161 1-510); conditions: protein: recombinant; tags: N-terminal GST; dsDNA, one strand shown
# Outline: as §1
# [9] = biological target: HSF1 (Homo sapiens, UniProt Q00613 1-529); conditions: protein: recombinant; tags: N-terminal GST; chain copies: 3; dsDNA, one strand shown
# Outline: as §1
# [10] = biological target: T5, SPIC (Homo sapiens, UniProt Q8N5J4 1-248); conditions: protein: recombinant; tags: N-terminal GST; dsDNA, one strand shown
# T5 sequence: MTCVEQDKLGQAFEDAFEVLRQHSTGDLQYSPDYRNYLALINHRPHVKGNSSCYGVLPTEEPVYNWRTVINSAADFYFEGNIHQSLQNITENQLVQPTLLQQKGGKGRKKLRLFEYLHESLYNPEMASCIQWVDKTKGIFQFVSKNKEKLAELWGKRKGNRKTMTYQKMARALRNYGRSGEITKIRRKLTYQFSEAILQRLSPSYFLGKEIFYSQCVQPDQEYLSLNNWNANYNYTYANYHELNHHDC
# Outline: as §1
# [11] = biological target: ELF4 (Homo sapiens, UniProt Q99607 1-663); conditions: protein: recombinant; tags: N-terminal GST; dsDNA, one strand shown
# Outline: as §1
# [12] = biological target: T6, ELK4 (Homo sapiens, UniProt P28324-2 1-405); conditions: protein: recombinant; tags: N-terminal GST; dsDNA, one strand shown
# T6 sequence: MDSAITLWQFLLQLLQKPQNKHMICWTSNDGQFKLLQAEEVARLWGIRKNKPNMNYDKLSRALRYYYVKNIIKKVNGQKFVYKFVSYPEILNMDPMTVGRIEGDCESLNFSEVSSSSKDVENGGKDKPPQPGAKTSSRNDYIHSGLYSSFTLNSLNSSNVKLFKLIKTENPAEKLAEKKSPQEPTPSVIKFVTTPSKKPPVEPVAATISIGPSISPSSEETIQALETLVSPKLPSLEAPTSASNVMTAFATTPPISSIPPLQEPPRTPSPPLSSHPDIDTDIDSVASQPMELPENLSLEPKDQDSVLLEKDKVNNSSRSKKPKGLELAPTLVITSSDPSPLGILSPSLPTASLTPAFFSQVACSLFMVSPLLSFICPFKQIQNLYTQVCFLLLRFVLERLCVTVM
# Outline: as §1
# [13] = biological target: T7, ETV2 (Homo sapiens, UniProt O00321 1-342); conditions: protein: recombinant; tags: N-terminal GST; dsDNA, one strand shown
# T7 sequence: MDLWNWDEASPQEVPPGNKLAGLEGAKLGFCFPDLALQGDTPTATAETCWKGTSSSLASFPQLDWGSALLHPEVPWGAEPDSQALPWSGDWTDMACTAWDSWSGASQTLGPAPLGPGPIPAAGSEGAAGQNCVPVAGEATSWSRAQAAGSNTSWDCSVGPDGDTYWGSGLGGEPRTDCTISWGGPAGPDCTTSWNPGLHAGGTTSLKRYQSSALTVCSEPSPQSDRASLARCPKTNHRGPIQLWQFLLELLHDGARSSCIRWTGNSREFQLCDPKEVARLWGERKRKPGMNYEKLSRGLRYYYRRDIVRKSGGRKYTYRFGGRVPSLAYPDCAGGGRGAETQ
# Outline: as §1
# [14] = biological target: T8, ELF3 (Homo sapiens, UniProt P78545 1-371); conditions: protein: recombinant; tags: N-terminal GST; dsDNA, one strand shown
# T8 sequence: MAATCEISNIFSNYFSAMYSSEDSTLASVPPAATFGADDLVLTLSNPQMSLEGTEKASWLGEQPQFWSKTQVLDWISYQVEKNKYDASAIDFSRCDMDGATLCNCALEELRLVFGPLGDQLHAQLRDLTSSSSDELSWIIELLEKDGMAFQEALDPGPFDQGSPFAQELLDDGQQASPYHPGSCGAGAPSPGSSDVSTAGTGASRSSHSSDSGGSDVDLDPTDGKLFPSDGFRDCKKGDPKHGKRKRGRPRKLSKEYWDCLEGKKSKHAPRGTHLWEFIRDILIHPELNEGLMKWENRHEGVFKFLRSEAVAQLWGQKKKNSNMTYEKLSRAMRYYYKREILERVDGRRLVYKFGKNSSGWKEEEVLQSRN
# Outline: as §1
# [15] = biological target: ETV1 (Homo sapiens, UniProt P50549 1-477); conditions: protein: recombinant; tags: N-terminal GST; dsDNA, one strand shown
# Outline: as §1
# Chain of ELF4 (Q99607 whole entry): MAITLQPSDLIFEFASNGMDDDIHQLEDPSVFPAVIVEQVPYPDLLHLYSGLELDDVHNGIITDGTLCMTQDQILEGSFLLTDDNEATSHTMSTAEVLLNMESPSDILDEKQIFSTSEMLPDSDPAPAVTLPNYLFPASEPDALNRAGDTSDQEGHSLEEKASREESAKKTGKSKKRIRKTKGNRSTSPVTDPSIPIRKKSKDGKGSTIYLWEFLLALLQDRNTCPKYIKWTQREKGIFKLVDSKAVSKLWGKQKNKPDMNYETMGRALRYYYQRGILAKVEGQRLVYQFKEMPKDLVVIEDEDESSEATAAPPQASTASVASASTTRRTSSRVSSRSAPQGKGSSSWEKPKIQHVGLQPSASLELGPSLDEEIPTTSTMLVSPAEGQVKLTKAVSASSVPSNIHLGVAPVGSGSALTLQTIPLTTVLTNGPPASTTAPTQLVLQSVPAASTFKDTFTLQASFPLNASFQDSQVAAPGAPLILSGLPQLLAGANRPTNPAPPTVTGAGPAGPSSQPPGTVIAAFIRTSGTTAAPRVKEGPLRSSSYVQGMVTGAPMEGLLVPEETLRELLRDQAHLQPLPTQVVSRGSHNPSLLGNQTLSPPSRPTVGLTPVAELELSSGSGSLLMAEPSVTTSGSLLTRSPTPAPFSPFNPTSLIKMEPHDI
# Chain of HSF1 (Q00613 whole entry): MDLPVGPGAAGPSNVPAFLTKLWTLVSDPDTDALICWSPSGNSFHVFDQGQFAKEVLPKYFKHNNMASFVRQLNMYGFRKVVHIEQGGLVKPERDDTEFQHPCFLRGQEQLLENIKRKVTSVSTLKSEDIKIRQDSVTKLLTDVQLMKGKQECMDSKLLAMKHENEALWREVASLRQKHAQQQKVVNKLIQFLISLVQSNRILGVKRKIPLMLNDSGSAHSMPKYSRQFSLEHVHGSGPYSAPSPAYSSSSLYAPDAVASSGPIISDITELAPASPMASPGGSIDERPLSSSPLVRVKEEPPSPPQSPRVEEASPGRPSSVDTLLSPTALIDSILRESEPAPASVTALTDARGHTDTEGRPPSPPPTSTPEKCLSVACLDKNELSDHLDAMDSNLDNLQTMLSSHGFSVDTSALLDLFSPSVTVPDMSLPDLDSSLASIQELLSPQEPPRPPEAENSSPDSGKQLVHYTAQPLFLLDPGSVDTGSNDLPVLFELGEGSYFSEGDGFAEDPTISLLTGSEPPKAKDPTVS
# Chain of SPIB (Q01892 whole entry): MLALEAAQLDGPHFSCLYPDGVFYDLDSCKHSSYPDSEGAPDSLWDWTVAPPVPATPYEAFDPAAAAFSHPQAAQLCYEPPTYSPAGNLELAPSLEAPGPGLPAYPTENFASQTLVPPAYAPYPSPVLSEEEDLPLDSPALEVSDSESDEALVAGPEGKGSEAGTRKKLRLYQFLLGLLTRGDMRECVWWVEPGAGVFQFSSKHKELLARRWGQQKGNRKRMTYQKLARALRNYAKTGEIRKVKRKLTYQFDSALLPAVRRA
# Chain of ELF1 (P32519 whole entry): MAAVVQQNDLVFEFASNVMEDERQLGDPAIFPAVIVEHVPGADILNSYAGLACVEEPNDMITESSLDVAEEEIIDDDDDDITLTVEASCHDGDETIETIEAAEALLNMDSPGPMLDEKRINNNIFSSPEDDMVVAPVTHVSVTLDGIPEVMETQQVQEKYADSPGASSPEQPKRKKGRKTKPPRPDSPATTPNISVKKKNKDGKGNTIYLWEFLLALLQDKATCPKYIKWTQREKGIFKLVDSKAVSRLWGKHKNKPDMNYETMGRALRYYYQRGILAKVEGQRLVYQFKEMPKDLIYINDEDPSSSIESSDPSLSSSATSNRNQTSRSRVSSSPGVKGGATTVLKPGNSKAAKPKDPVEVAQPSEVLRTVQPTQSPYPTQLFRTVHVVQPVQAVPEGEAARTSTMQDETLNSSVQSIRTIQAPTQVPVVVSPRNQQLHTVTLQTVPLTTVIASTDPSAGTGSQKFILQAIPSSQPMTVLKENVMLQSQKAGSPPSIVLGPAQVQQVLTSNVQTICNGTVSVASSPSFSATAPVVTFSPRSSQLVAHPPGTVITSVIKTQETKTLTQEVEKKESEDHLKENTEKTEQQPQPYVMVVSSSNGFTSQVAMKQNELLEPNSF
# Chain of ETV1 (P50549 whole entry): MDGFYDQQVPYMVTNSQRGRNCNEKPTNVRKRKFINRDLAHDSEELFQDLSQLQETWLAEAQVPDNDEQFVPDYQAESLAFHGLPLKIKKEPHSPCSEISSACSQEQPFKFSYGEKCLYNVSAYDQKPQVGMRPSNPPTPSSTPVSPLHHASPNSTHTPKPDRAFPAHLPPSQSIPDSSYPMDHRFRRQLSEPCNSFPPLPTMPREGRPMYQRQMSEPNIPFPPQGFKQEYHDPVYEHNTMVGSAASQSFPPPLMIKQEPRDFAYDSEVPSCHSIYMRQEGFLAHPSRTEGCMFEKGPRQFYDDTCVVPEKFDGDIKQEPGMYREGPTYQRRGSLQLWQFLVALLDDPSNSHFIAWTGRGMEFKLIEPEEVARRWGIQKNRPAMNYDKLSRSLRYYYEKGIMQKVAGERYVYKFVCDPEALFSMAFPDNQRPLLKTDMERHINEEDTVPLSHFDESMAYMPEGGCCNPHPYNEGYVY
# Chain of ETV5 (P41161 whole entry): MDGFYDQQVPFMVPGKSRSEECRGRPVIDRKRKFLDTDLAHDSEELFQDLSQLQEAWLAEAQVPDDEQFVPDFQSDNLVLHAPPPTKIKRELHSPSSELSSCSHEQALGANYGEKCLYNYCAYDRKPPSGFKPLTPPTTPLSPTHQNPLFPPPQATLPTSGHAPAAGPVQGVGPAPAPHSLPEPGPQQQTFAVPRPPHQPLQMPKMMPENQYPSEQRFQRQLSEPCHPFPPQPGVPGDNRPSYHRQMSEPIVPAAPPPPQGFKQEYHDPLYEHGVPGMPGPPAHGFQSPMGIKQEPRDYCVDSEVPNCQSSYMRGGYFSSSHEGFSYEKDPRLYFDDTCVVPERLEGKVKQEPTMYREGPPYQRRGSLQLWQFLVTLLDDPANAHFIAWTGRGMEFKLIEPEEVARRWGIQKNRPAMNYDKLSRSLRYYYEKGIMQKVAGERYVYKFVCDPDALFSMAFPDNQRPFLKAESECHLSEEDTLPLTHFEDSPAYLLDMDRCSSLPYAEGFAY
sequence,measurement,setting,value
ATGCTG,binding signal,[1],"1.09 fold enrichment (6-mer frequency, TF over GST control)"
same,binding signal,[2],"1.07 fold enrichment (6-mer frequency, TF over GST control)"
same,binding signal,[3],"1.13 fold enrichment (6-mer frequency, TF over GST control)"
same,binding signal,[4],"1.22 fold enrichment (6-mer frequency, TF over GST control)"
same,binding signal,[5],"1.07 fold enrichment (6-mer frequency, TF over GST control)"
same,binding signal,[6],"1.05 fold enrichment (6-mer frequency, TF over GST control)"
same,binding signal,[7],"1.06 fold enrichment (6-mer frequency, TF over GST control)"
same,binding signal,[8],"1.13 fold enrichment (6-mer frequency, TF over GST control)"
same,binding signal,[9],"1.02 fold enrichment (6-mer frequency, TF over GST control)"
same,binding signal,[10],"1.14 fold enrichment (6-mer frequency, TF over GST control)"
same,binding signal,[11],"1.06 fold enrichment (6-mer frequency, TF over GST control)"
same,binding signal,[12],"1.26 fold enrichment (6-mer frequency, TF over GST control)"
same,binding signal,[13],"1.19 fold enrichment (6-mer frequency, TF over GST control)"
same,binding signal,[14],"1.26 fold enrichment (6-mer frequency, TF over GST control)"
same,binding signal,[15],"1.06 fold enrichment (6-mer frequency, TF over GST control)"
